Compound activity deposited in PubChem by National Center for Advancing Translational Sciences (NCATS).
TDP1 cell CPT = growth inhibition of DT40 Tdp1-/-;hTDP1 cells with camptothecin (screen for TDP1 inhibitors); chicken DT40 Tdp1-/-;hTDP1 cells + 20 nM CPT, ATP luminescence, 48 h; Potency, µM (top dose mostly 46.2 µM), most hits filed as inhibitors; 420,000 tested, 12% active; also: nearly all actives have a fitted effect of over 55% in size
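Chicken DT40 Tdp1-/- cells stably complemented with human TDP1 were seeded at 400 cells/well in medium containing 20 nM camptothecin, exposed to pin-transferred compounds, and grown at 37 °C for at least 48 hr. Viability was read as ATP luminescence.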
HT1080-NT tox = kills 2HG-producing HT-1080-NT fibrosarcoma cells; HT-1080-NT fibrosarcoma viability, CellTiter-Glo ATP luminescence, 48 h; Potency, µM (highest dose often 46.1 µM), usual class: cytotoxic; 360,000 tested, 1.6% active;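 also: NT is the 2HG producing partner of a matched IDH1 knockdown line; nearly all actives have a fitted effect of over 55% in size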
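A 48-hour cytotoxicity screen used HT-1080-NT cells plated 2 hours before compound delivery. ATP-based CellTiter-Glo luminescence measured viability, normalized to DMSO and no-cell controls.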
DT40 TDP1 no CPT = qHTS for Inhibitors of human tyrosyl-DNA phosphodiesterase 1 (TDP1): qHTS in cells in absence of CPT; Potency, µM (highest dose often 46.2 µM), actives largely listed as inhibitors; DT40 Tdp1-/- hTDP1 cells, no CPT, ATP luminescence, 48 h; 420,000 tested, 15% active; also: nearly all actives have a fitted effect of over 55% in size
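Chicken DT40 Tdp1-/- cells stably complemented with human TDP1 were seeded at 400 cells/well with DMSO in place of 20 nM camptothecin. After compound pinning, cells grew at least 48 hr at 37 °C; viability read by CellTiter-Glo luminescence.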
HT1080 IDH1KD tx = toxicity to HT-1080 IDH1 knockdown cells (counter line) | 360,000 tested, 2% active | HT-1080 IDH1 knockdown viability, ATP luminescence, 48 h | Potency, µM (highest dose often 46.1 µM), hits mostly cytotoxic
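HT-1080-IDH1KD cells (IDH1 knocked down), 750/well in RPMI with 5% FBS, treated with compound 48 h at 37 degrees C. Viability by CellTiter-Glo luminescence, normalised to DMSO and no-cell wells; concentration-response curves classed.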
IL-1B inflam inh = blocks inflammasome-driven IL-1 beta release; THP-1 LPS/ATP IL-1B secretion, AlphaLISA, 16 h; hits give low values; 360,000 tested, 4.7% active; activity change, % at 57.5 µM; in the data active = activity change below about -50%; inconclusive = mostly about -30% to -49%
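Secreted IL-1B measured by AlphaLISA bead assay after 16 h compound exposure of THP-1 cells; compounds (final up to 57.5 uM) added 1 h before LPS (250 ng/mL) and ATP (1.25 mM) stimulation; lower signal means less secretion.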
ALOX12 inh = inhibitors of human 12S-lipoxygenase ALOX12 | P18054 | purified 12hLO, xylenol orange hydroperoxide absorbance | Potency, µM (top dose mostly 108 µM), most hits filed as inhibitors | 580,000 tested, 1.1% active
Target sequence (P18054 whole entry, looked up): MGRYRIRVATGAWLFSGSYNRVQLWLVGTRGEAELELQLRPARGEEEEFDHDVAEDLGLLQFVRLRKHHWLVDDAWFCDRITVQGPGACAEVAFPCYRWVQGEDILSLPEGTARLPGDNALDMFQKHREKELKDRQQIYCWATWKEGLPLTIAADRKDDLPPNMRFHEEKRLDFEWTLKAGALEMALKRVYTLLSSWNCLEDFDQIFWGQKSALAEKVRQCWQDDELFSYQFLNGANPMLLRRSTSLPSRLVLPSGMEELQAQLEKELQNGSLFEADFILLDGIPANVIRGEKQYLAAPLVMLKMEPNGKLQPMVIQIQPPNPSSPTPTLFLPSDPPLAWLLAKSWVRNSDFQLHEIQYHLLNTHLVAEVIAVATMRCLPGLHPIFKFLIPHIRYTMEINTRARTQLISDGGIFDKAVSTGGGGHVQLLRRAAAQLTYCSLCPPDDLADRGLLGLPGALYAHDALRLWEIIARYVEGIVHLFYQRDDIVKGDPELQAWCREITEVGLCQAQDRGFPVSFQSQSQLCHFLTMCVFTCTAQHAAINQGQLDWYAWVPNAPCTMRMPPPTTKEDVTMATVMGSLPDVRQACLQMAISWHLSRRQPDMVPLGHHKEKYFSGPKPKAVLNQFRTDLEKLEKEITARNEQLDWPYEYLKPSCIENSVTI
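Purified human 12hLO at 150 nM in 25 mM Hepes, 0.01% Triton X-100, pH 7.0, preincubated 15 min at room temperature with compound. Reaction started with 40 uM arachidonic acid, 30 min at room temperature. Hydroperoxide measured by Fe-xylenol orange, 573/405 nm absorbance ratio.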
A number is an active result; . = inactive; ? = inconclusive; / = no result given; [ ] = remark or other dose. Only a selection was taken, and hits are over-represented in it overall. Unless noted, calls follow the shape of the dose curve; as a rule, active = well fitted curve in the direction sought with a large enough effect; inconclusive = small, poorly fitted or top-dose-only effect, or another doubt; inactive = no such curve, though single readings can be large; an effect the other way counts as inactive or inconclusive.

SMILES	TDP1 cell CPT	HT1080-NT tox	DT40 TDP1 no CPT	HT1080 IDH1KD tx	IL-1B inflam inh	ALOX12 inh
Cc1ccccc1OCC(=O)N(Cc1ccco1)c1c(N)n(Cc2ccccc2)c(=O)[nH]c1=O	.	.	.	.	.	.
COc1ccc2cc(C(=O)NCc3ccco3)c(=Nc3ccc(C(=O)O)cc3)oc2c1	?	.	?	.	.	.
CC(=O)Nc1cccc(Nc2nc(-c3ccccc3F)nc3ccccc23)c1	?	.	?	?	-52.5	.
C[C@@H](NCCCn1ccc(NC(=O)OCc2ccccc2)nc1=O)c1cccc2ccccc12	?	.	16µM	.	?	?
CN(C)CCCN(C(=O)c1ccco1)c1nc2ccc(F)cc2s1	.	.	?	.	.	.
COc1ccc(C(=O)NC(C(=O)N2CCCCC2)C2CCN(C(=O)c3ccc(F)cc3)CC2)cc1 (stereo not given)	/	/	/	/	/	.
Cn1nc(C(F)(F)F)c(-c2ccc(Br)cc2)c1NC(=O)c1cccnc1	?	.	13µM	?	.	.
CCc1cccc(NC(=O)C2CCCN(S(=O)(=O)c3cccnc3)C2)c1 (stereo not given)	?	.	15µM	.	.	.
COc1ccc(NC(=O)CSc2nnc(-c3cccs3)n2-c2ccccc2)cc1	.	23µM	.	?	.	.
COc1cc(C)c(NC(=O)COc2cccc3c2OC(C)(C)C3)cc1OC	16µM	.	12µM	.	.	/
Cc1ccccc1CN1CCc2nc(N3CCN(c4ncccn4)CC3)ncc2C1	?	/	21µM	/	/	?
COC(=O)CN(C(=S)Nc1ccc(F)cc1)C1CC(=O)N(c2ccccc2)C1=O (stereo not given)	.	.	.	.	.	.
O=C(O)C(=Cc1ccc([N+](=O)[O-])cc1)c1cccc(Cl)c1	8.2µM	.	?	.	.	.
O=S(=O)(c1cccc(C(F)(F)F)c1)N1CCN(c2nc(-c3ccccc3)nc3ccccc23)CC1	.	/	.	/	/	/
Cc1cccc(NS(=O)(=O)c2cc(OCC(N)=O)c(C)cc2Cl)c1	.	.	?	.	.	.
CS(=O)(=O)N(CC(=O)N1CCN(c2ccccc2)CC1)c1cc(C(F)(F)F)ccc1Cl	?	.	.	.	.	.
CCOc1ccc(C(O)c2nccn2Cc2ccccc2)cc1OC (stereo not given)	/	/	/	/	/	.
CCCCCCNC(=O)n1cc(F)c(=O)[nH]c1=O	11µM	/	15µM	/	/	.
Cc1cccc(OCC(=O)Nc2ccc(S(=O)(=O)N(Cc3ccccc3)c3ccccc3)cc2)c1	10µM	/	3.3µM	/	/	.
CC(=O)Nc1cccc(-c2ccnc3c2CC(C(=O)NCCN(C)C)O3)c1 (stereo not given)	.	.	.	.	.	.
CCn1c(=O)c(=O)[nH]c2cc(C(=O)NCc3ccc(F)cc3)ccc21	.	.	.	.	.	?
CC1C(=O)N(Cc2cn(CC3CCCCC3)nn2)CCS(=O)(=O)N1Cc1ccc(-c2cccc(CO)c2)cc1 (stereo not given)	14.6µM	.	23.1µM	.	.	?
Cc1ccc(N2C(=O)N(Cc3cccc(Cl)c3)c3ccccc3S2(=O)=O)cc1	?	/	?	/	/	.
CCCCc1nnc(NC(=O)c2ccc3ccn(C)c3c2)s1	/	/	/	/	/	.
Cc1ccc(NC(=O)C(Nc2ccccc2)c2ccccc2)cc1 (stereo not given)	.	.	.	.	.	.
SMILES	TDP1 cell CPT	HT1080-NT tox	DT40 TDP1 no CPT	HT1080 IDH1KD tx	IL-1B inflam inh	ALOX12 inh
CCNc1nc(NCC)n2c(SC(C(=O)Nc3cc(C)ccc3C)c3ccccc3)nnc2n1 (stereo not given)	?	.	12µM	?	?	.
Cc1oc(-c2ccc(Cl)cc2)cc1C(=O)N1CCC1(C)C(=O)O (stereo not given)	29.1µM	.	?	.	.	?
O=[N+]([O-])c1ccc2nc(NN=Cc3ccc(O)cc3)sc2c1	29µM	?	?	29µM	-96	.
C/C(=N\NC(=O)CCc1ccccc1)c1ccccc1	/	/	/	/	/	.
C/C(=N\NC(=S)NCCc1ccccc1)c1ccc(Cl)cc1Cl	?	?	16.4µM	?	.	44.7µM
CCN(CCn1cccn1)Cc1cn[nH]c1-c1cccc2ccccc12	.	.	.	.	.	.
CC1(c2ccccc2)N(Cc2ncccn2)C(=O)OC12CCN(C(=O)Cc1ccc(O)cc1)CC2 (stereo not given)	/	/	/	/	/	.
COc1ccccc1CC(=O)NCc1nnc2ccc(C(F)(F)F)cn12	/	/	/	/	/	.
CCOc1ccccc1N(CC(=O)Nc1ccc(OC)cc1OC)S(=O)(=O)c1ccccc1	?	.	26µM	.	.	.
OC1CCC(Nc2ncc3nc(Nc4c(F)cc(F)cc4F)n([C@@H]4CCOC4)c3n2)CC1 (stereo not given in full)	/	/	/	/	/	.
COc1ccccc1NC(=O)C1CCCN(c2nnc(C)c3c(C)n(-c4ccccc4)nc23)C1 (stereo not given)	16.4µM	/	8.2µM	/	/	.
